Compound activity as filed in PubChem.
Rows were chosen to be rich in hits. Some 6% of all compounds tested hit in one or more screens of this group.
D3 ag – D3 dopamine receptor (human) agonism; D3R DiscoveRx beta-arrestin cells, luminescence, 90 min; 410,000 compounds, 0.58% hits; AID 652048; max activation, %; in the data active = max activation above about 30%; note: 0% is about no effect
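Cells at 1500/well, incubated overnight, then treated with pinned compounds (dopamine as control) for 90 min at 37 degrees C. DiscoveRx reagent added for 30 - 60 minutes at room temperature; luminescence read.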
D1 ag – agonists of human D1 dopamine receptor; 360,000 compounds, 1% hits; activation, % at 2 µM; HEK293 T-REx D1 cells, calcium flux, agonist mode; in the data active = activation above about 30%; note: 0% is about no effect
Target sequence (P21728 whole entry, looked up): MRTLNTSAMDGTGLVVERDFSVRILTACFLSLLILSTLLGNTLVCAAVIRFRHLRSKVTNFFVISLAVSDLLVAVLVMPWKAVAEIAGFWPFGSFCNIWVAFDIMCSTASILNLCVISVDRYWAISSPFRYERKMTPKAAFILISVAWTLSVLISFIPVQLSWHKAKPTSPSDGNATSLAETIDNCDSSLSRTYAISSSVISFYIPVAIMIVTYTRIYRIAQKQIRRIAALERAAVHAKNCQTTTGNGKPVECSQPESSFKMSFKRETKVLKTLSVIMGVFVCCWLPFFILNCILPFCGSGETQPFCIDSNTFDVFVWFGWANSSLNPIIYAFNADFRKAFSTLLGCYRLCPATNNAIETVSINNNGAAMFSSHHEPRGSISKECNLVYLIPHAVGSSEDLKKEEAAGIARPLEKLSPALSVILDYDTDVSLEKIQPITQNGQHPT
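Tetracycline-induced HEK293 TREx D1 cells, force-coupled to calcium signalling, were dye-loaded with a no-wash calcium kit. Compound was pin-added after a 10 s baseline. Fluorescence was read kinetically at 1 cycle/s for 180 s, with calcium rises flagged as agonism.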
D1 PAM – enhances dopamine response at the human D1 receptor. HEK293 TREx D1 cells, calcium flux, dopamine EC20 potentiation. potentiation, % at 10 µM. 360,000 compounds, 0.036% hits. P21728. AID 504651; in the data active = potentiation above about 30%; note: 0% is about no effect
DRD3 antagonist – D3 dopamine receptor (human) antagonism; P35462; D3R cells, DiscoveRx beta-arrestin luminescence, antagonist mode; active compounds read low; max response, negative = inhibition, %; 360,000 compounds, 2.5% hits; in the data active = max response below about -50%; inconclusive = no clear call, values can overlap the other calls; note: % is set by controls: 0 for no effect and ±100 for the full control effect
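Cells expressing the human receptor were seeded at 1500 cells/well, incubated overnight at 37 degrees C in 5% CO2, then exposed to library compounds with dopamine controls for 90 minutes at 37 degrees C before luminescent detection.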
D1 antagonist – human D1 dopamine receptor antagonism. P21728. HEK293 TREx D1 cells, calcium flux, dopamine EC80; active compounds read low. activity change, negative = inhibition, % at 10 µM. 360,000 compounds, 3.2% hits. AID 504652; in the data active = activity change below about -30%; note: % is set by controls: 0 for no effect and ±100 for the full control effect
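Kinetic fluorescence of a calcium dye serves as the read-out. D1-expressing Hek293 Trex cells, induced overnight at 30 C, are exposed to compound for 180 s before an EC80 dopamine addition, then read 180 s further.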
The depositor's hits bear a star; ? = inconclusive; / = no result shown; ! = a repeat was not active.

SMILES	D3 ag	D1 ag	D1 PAM	DRD3 antagonist	D1 antagonist
COc1ccc(NCc2nnc(SCC(=O)Nc3nc(-c4ccccc4)cs3)n2-c2ccccc2)cc1	0	0	-3	-19	-60*
O=C(c1cc2ccccc2o1)c1nc2c(n1O)CCCCC2	-4	-1	-3	-79*	-27
COc1ccccc1CN(C)CC(=O)Nc1cccc2ccccc12	7	-3	9	-1	7
N#C/C(=N\Nc1ccc(Cl)c(Cl)c1)C(=O)C1CC1	13	23	-5	21	-44*
O=S1(=O)CC(N2CC=CC2)CN1Cc1cn(Cc2ccc(F)cc2)nn1 (centres undefined)	-3	/	/	-52*	/
CC(C)c1nnc(SCC(=O)NC(C)(C)C)n1C	-5	2	2	-7	-3
CCOP(=O)(OCC)c1nc(-c2ccc(Br)cc2)oc1N1CCCCC1	3	4	-9	9	-45*
COc1cc(Cl)c(C)cc1NC(=O)CN(C)Cc1cccc(OC)c1OC	3	50*	-8	13	10
Cc1occc1C(=O)NC1CCCc2ccccc21 (centres undefined)	2	5	0	13	-17
CCOC(=O)CCc1c(C)c2ccc(OC(C)C(=O)OCC)c(C)c2oc1=O (centres undefined)	22	18	-12	2	-41*
Cc1c(C)n(Cc2ccccc2)c2ccc(C(=O)OCCN(C)C)cc12	-21	57*	-4	-23	-25
O=C(Cc1ccccc1)NCCN1CCCC1	-26	4	-11	1	-39*
CC(C(=O)NCc1ccc(Cl)cc1)n1cccc1C(=O)c1ccccc1 (centres undefined)	-1	14	7	-13	14
O=c1cc(O)c2sc3nc(-c4ccccc4)cc(C(F)(F)F)c3c2[nH]1	2	56*	-8	0	-2
CC(C)c1ccc(Nc2c(-c3ccc(N(C)C)cc3)nc3cnccn23)cc1	6	0	1	/	9
COc1ccc(C(=O)C2CCCN(Cc3c(C)[nH]c4ccccc34)C2)c(OC)c1 (centres undefined)	/	2	-2	/	-2
CCN(CC)S(=O)(=O)c1ccc2c(c1)N(CC(=O)N(C)Cc1ccccc1)C(=O)CO2	-19	2	-3	/	3
COc1ccccc1CN1CCN(Cc2ccc3ccccc3c2)CC1	-2	6	-9	-90*	36
O=C(Cc1ccc(-c2ccccc2)cc1)NCCS(=O)(=O)N1CCN(c2ccccc2)CC1	-8	4	-3	/	-4
COc1ccc(N2C(=O)CC(Nc3ccc(C(=O)O)cc3)C2=O)cc1OC (centres undefined)	3	2	2	-3	12
O=C(O)CC(C(=O)OC1CCCCC1)N1CCOCC1 (centres undefined)	-4	1	-3	-92*	-8
CN1CCc2nc(SCCOc3ccccc3)c(C#N)cc2C1	-29	3	-5	-58*	-1
CCc1ccc(NC(=O)CC2C(=O)N(c3cccc(C)c3)C(=O)N2CCC(C)C)cc1 (centres undefined)	-13	2	-2	/	-2
CC1=NN(c2ccccc2)C(=O)C1=Cc1ccccc1	-3	/	/	?	/
COc1ccc(CNC(=O)c2cnc(N(C)C)nc2)cc1	1	2	0	/	-1
SMILES	D3 ag	D1 ag	D1 PAM	DRD3 antagonist	D1 antagonist
CC(C)(C)c1ccc(Cn2c(=N)n(CC(O)c3ccco3)c3ccccc32)cc1 (centres undefined)	7	72*	10	13	-10
COc1cc(OC)cc(N2C(=O)N(Cc3ccc(C(C)(C)C)cc3)c3ccccc3S2(=O)=O)c1	-3	6	-1	/	-13
Cc1ccc(C(C)C)c(OCCCn2c(=O)oc3ccc(C)cc32)c1	2	14	-1	/	11
CCOC(=O)c1cc(S(=O)(=O)Nc2cc(C)c(Cl)cc2OC)[nH]n1	-5	5	-2	/	4
CSc1ccc(CN2CCC(C)(Oc3ccc4ccccc4c3)C2)cc1 (centres undefined)	-14	/	/	?	/
Cc1ccc(-n2c(=O)c3c4c(sc3n(Cc3ccccc3C)c2=O)CCC4)cc1C	-15	1	1	/	-72*
CC(C)c1cccc(OCCN2CCCC2)c1	-19	2	-4	-100*	-8
Cc1ccc(C)c(OCC(=O)OCC(=O)Nc2c(C)nn(-c3ccccc3)c2C)c1	0	6	-4	26	-2
COc1ccc(NC(=O)N2CCC(CO)(CC3CCCCO3)CC2)c(OC)c1 (centres undefined)	8	2	1	6	19
CCOc1ccc(C(=O)NC(=S)Nc2cccc(NC(=O)c3ccco3)c2)cc1[N+](=O)[O-]	-8	1	-6	-69*	-18
COc1ccc(C)cc1Nc1c2c(nc3ccccc13)CCC2	-17	6	-10	?	-55*!
CN(Cc1ccccc1F)C(=O)CN1CCN(S(=O)(=O)c2ccc3c(c2)OCCCO3)CC1	-4	8	-6	-16	-31*
COCCCNc1nc2c(c(=O)n(Cc3ccccc3)c(=O)n2C)n1C	2	2	-2	/	9
O=C(NCc1ccccc1)C(=O)NCC(c1ccc2c(c1)OCO2)N1CCOCC1 (centres undefined)	-19	0	-1	/	-15
CCOC(=O)c1c(C)oc2nc(C)nc(NCc3ccc(F)cc3)c12	13	4	-4	/	2
COc1cc(C(=O)Nc2ccc3oc(-c4ccccc4)nc3c2)cc(OC)c1OC	8	-1	1	/	3
C=CCNCCCCOc1ccc(OCc2ccccc2)cc1	-6	45*	-5	-10	-6
CCN1CCCC1CNC(=O)c1ccc(Sc2ccc(F)cc2)c([N+](=O)[O-])c1 (centres undefined)	-8	16	-2	-77*	-1
O=C(NCc1ccccc1)c1cc(C2CCCN(S(=O)(=O)c3cccs3)C2)on1 (centres undefined)	-21	/	/	-68*	/
COc1ccc(Br)c2c1-c1nc(NC(=O)c3ccccc3SC)sc1C2	-11	-1	-8	/	-36*
Cc1ccc2c(c1)C(=O)C(=O)N2Cc1ccc(Br)cc1	-37	/	/	?	/
Cc1nn(-c2cc(C(F)(F)F)ccc2Cl)c2nc(C(Cl)(Cl)Cl)[nH]c(=O)c12	14	4	-16	-24	-38*
Cc1ccc(S(=O)(=O)N2CCC(=O)N(CCOCc3ccccc3)CC2)cc1	-12	-3	-7	6	-12
CCCN(CCC)CCCNC(=O)c1cc2c(=O)n(C)c3ccccc3c2s1	-25	3	-2	/	-1
CCOC(=O)c1ccc(NC(=O)CCc2nc(-c3ccc(C)cc3)no2)cc1	25	45*	-9	51	1
